SMILES strings stand for the structures. Active and inactive are the calls of the source. How the source made its calls: active means hit-call score of the fitted dose curve at least 0.9, where 1 is the maximum; inconclusive means response in the unintended direction; inactive means score below 0.9.

In the experiment the target is Estrogen receptor beta (Homo sapiens) (UniProt Q92731). The experiment can be described thus: OT_ER_ERbERb_1440: Odyssey Thera (OT) 24-hour HEK293T Protein-Complementation Assay for Estrogen Receptor-beta/-beta Homodimer (AID 2283380).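 Further: scored as signal increase over DMSO baseline for both agonists and antagonists.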 As to the method: OT_ER_ERbERb_1440 is a cell-based assay that uses HEK293T, a human kidney cell line, with measurements taken at 24 hours after chemical dosing in a 384-well plate.OT_ER_ERbERb_1440 is one of one assay component(s) measured or calculated from the OT_ER_ERbERb_1440 assay. It is designed to make measurements of protein fragment complementation, a form of binding reporter, as detected with fluorescence intensity signals by Protein-fragment Complementation technology.Data from the assay component OT_ER_ERbERb_1440 was analyzed into 1 assay endpoint. This assay endpoint, OT_ER_ERbERb_1440, was analyzed in the positive analysis fitting direction relative to DMSO as the negative control and baseline of activity. Using a type of binding reporter, measures of receptor for gain-of-signal activity can be used to understand the binding at the pathway-level as they relate to the gene ESR2. Furthermore, this assay endpoint can be referred to as a primary readout, because the performed assay has only produced 1 assay endpoint. To generalize the intended target to other relatable targets, this assay endpoint is annotated to the nuclear receptor intended target family, where the subfamily is steroidal.
Sequence of Estrogen receptor beta (Homo sapiens) (Q92731 whole entry, looked up, the tested form may be a part): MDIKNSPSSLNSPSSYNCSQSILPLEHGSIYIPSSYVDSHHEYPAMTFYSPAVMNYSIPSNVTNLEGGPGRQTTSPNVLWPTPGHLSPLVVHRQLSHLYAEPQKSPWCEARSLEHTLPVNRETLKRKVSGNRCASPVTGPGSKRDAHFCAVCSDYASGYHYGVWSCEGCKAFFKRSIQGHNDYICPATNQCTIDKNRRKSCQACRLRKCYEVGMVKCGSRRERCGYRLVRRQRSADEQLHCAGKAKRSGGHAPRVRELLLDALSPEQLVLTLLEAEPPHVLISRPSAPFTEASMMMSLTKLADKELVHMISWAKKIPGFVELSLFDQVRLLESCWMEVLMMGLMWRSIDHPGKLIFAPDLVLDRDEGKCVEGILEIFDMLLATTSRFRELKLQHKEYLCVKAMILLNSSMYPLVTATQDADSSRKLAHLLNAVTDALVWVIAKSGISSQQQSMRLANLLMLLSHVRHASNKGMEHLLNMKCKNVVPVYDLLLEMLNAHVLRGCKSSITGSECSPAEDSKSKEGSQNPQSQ
Protein-fragment complementation assay, or PCA, is a method for the identification and quantification of protein-protein interactions. In the PCA, the proteins of interest ("bait" and "prey") are each covalently linked to fragments of a third protein (e.g. DHFR, which acts as a "reporter"). Interaction between the bait and the prey proteins brings the fragments of the reporter protein in close proximity to allow them to form a functional reporter protein whose activity can be measured. The OT ER beta / ER beta assay is a homodimer PCA of the ligand binding domain (LBD; amino acids 310-547) of human ER beta stably expressed in HEK293T cells. […] Cells are fixed in 4 percent formaldehyde and stained with Draq5 (BioStatus) to identify cells prior to signal detection. Fluorescent signal in the basal state of the assay is very low and is primarily punctuate and cytoplasmic. Modulation of this assay is quantified as an increase in mean fluorescence intensity in the nucleus (for agonists) or in the nucleus and cytoplasm (antagonists) relative to vehicle controls, and can be quantified on a high content imaging device or a laser scanning cytometer. The latter instrument is favored for this assay because of the rapid mode of data acquisition, the ability to acquire data from the entire cell population in a well (as opposed to a fraction of the well on the high content devices) and the larger dynamic range typically achieved with this instrument. To assess sensitivity of the ER beta/ER beta LBD assay to ligand, cells were treated with the ER agonist 17- beta-estradiol (E2) in 10-point concentration- response format for 24 hours and monitored response on a laser scanning plate cytometer (Acumen eX3; TTP Lab Tech).
For the compound `CCCCCOC(=O)CCC`, the result was inactive. Take `CC1=CC(=O)NS(=O)(=O)O1`: the outcome was inactive. `OCCOCCOCCOCCO`: the call was inactive. In the case of `O=C(Cl)c1cccc(C(=O)Cl)c1`, the compound was called inactive.

The AC50 is the concentration at which the activity in the assay is half-maximal. As for `CC(C)=CCCC(C)=CCCC(C)=CCO`, the half-maximal activity concentration (AC50) was 12.8 µM (active). With `Cc1ccc(C(C)C)cc1O`, the outcome was inactive. With `OCCN1CCNCC1`, the compound was called inactive. On to `CC(C)=CCC[C@](C)(O)[C@@H]1CC=C(C)CC1`, for which the compound was classed as inactive. With `C=O`, the result was inactive.

As to `O=C1C(c2[nH]c3ccc(S(=O)(=O)O)cc3c2O)=Nc2ccc(S(=O)(=O)O)cc21`, the outcome was inactive. For the compound `c1ccc(CCCc2ccccn2)cc1`, the outcome was inactive. For `CC(C)CCCCCCCOC(=O)c1ccc(C(=O)OCCCCCCCC(C)C)c(C(=O)OCCCCCCCC(C)C)c1`, the compound was called inactive. `CCCCCCCCCCCCCOS(=O)(=O)O`: the call was inactive. In the case of `CC(=O)OCCOC(C)=O`, the compound was called inactive.

With `CCCCCCCCC`, the compound was classed as inactive. As for `CCCCc1ccc(N)cc1`, the outcome was inactive. With `C[Si](O[Si](C)(C)C)O[Si](C)(C)C`, the compound was called inactive. The same measure, in the same setting: with `CCCCC(CC)COC(=O)/C=C\C(=O)OCC(CC)CCCC` (stereo not given) the entry was “inactive”; with `Cc1ccc(S)cc1`, “inactive”; with `O=C(O)c1ccc([N+](=O)[O-])cc1`, “inactive”.

Turning to `CCCCOCCOCCOCCOCCO`, the result was inactive.

In the case of `CCCCCCCCCC=O`, the compound was called inactive.

With `C=C(C)C(=O)O`, the outcome was inactive.

Take `CCCCC[Si](OCC)(OCC)OCC`: the compound was classed as inactive.

For `O=C1c2ccccc2C(=O)N1SC1CCCCC1`, the call was inactive.

As to `CC(C)(C#N)c1cc(Cn2cncn2)cc(C(C)(C)C#N)c1`, the compound was classed as inactive.

As to `CC1COc2ccccc2N1C(=O)C(Cl)Cl` (stereo not given), the compound was called inactive. `CCC(=O)/C=C/C1C(C)=CCCC1(C)C` (stereo not given): the compound was called inactive. With `CCCCCCCCCCN`, the compound was called inactive.

`CCCCCCCCCCCCCCCC(=O)O`: the compound was classed as inactive.

As for `OC1OC[C@@H](O)[C@H](O)[C@H]1O` (stereo not given in full), the result was inactive. Take `CCC/C=C/C=O`: the call was inactive. In the case of `CCCCCCCCCCCCCCCCCC(=O)OCC(CC)CCCC` (stereo not given), the outcome was inactive. Take `CC(C)c1cccc(O)c1`: the AC50 was 33.5 µM (active). With `O=c1cc(-c2ccccc2)oc2cc(O)cc(O)c12`, the concentration at half-maximal activity (AC50) is 11 µM (active). For the compound `CCCCCCCCC=O`, the outcome was inactive. Same read-out and setting: with `C=CC[N+](C)(C)CC=C` the entry was “inactive”.

On to `CCN(CC)c1ccc2c(-c3ccccc3C(=O)O)c3ccc(=[N+](CC)CC)cc-3oc2c1`, for which the concentration at half-maximal activity (AC50) was 12.2 µM (active). Regarding `NC(=O)Nc1ccc(Cl)cc1`, the outcome was inactive. On the same count and under the same terms, then `BrC1CCC(Br)C(Br)CCC(Br)C(Br)CCC1Br` (stereo not given), with “inactive”.

Source of the values: PubChem BioAssay (EPA / NIEHS).
